Data as given in PubChem BioAssay (EPA / NIEHS).
Records with an inconclusive call do not appear. Activity calls are given as the source filed them. The calls were made as follows, unless noted: active = hit-call score of the fitted dose curve at least 0.9, where 1 is the maximum; inactive = score below 0.9.

Legend:
TTR (gene 7276) = assay: CCTE_GLTED_hTTR_0.125uM: CCTE's human Transthyretin (hTTR) Inhibition Assay, with 0.125uM TTR, Great Lakes Toxicology and Ecology Division (GLTED) Lab (AID 2284431);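 also: hits lower the fluorescence signal relative to DMSO baseline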
Outline: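 TTR at 0.125uM incubated 2 h with test chemical; displacement of bound ANSA read by fluorescence (ex 380, em 475). Activity is signal loss versus DMSO baseline.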

[1] = system: SRY-box transcription factor 17 (SOX17) Protein Expression, Deisenroth Lab, SOX17 (gene 64321); assay: CCTE_Deisenroth_DEVTOX-GLR_Pluri_SOX17: CCTE's DevTox GLR-Pluri Assay Evaluation of SRY-box transcription factor 17 (SOX17) Protein Expression, Deisenroth Lab (AID 2284427; active = hit-call score of the fitted dose curve at least 0.9, where 1 is the maximum)
Outline: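 The endpoint is SOX17+ cells as a fraction of cell count, corrected for the 0.2% DMSO control and obtained by high-content fluorescence imaging of fixed cells. Cells were RUES2-GLR under a 48-hour endoderm differentiation, dosed twice at 24-hour intervals over 1 nM–200 uM.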

[2] = system: SRY-box transcription factor 2 (SOX2) Protein Expression, Deisenroth Lab, SOX2 (gene 6657); assay: CCTE_Deisenroth_DEVTOX-GLR_Pluri_SOX2: CCTE's DevTox GLR-Pluri Assay Evaluation of SRY-box transcription factor 2 (SOX2) Protein Expression, Deisenroth Lab (AID 2284428)
Outline: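 Percent SOX2+ cells (SOX2+ count per total cells, fluorescent imaging) in RUES2-GLR human pluripotent line, expressed relative to 0.2% DMSO. Compounds dosed twice at 24 h intervals during 48 h, 1 nM - 200 uM, 10 concentrations.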

[3] = system: Brachyury (BRA) Protein Expression, Deisenroth Lab, TBXT (gene 6862); assay: CCTE_Deisenroth_DEVTOX-GLR_Pluri_BRA: CCTE's DevTox GLR-Pluri Assay Evaluation of Brachyury (BRA) Protein Expression, Deisenroth Lab (AID 2284429; active = hit-call score of the fitted dose curve at least 0.9, where 1 is the maximum)
Outline: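 RUES2-GLR reporter line; 48 h mesoderm differentiation; two exposures, 24 h apart; 1 nM - 200 uM, 10 points; nuclear stain, high-content imaging, 5 fields/well; endpoint = %BRA+ cells of total count minus 0.2% DMSO; n=4.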

[4] = CCTE_Deisenroth_DEVTOX-GLR_Pluri_CellCount: Viability Assessment in CCTE's DevTox GLR-Pluri Assay Evaluation of Total Cell Counts, Deisenroth Lab (AID 2284430)
Outline: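 Cytotoxicity readout: fluorescent nuclei counts by high-content imaging, expressed as percent change relative to 0.2% DMSO. Human RUES2-GLR pluripotent line differentiated 48 h, dosed twice at 24-h intervals across 1 nM - 200 uM (10 points).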

## Cc1oc2c(NC(=O)c3c(Cl)cccc3Cl)cccc2c1C(C)(C)O
TTR (gene 7276)
  AC50: 1.47 µM (active)

## CCCCCCCCCC(=O)O
TTR (gene 7276)
  AC50: 7.04 µM (active)

## CO[C@H]1/C=C/O[C@@]2(C)Oc3c(C)c(O)c4c(O)c(c(/C=N/N5CCN(C)CC5)c(O)c4c3C2=O)NC(=O)/C(C)=C\C=C\[C@H](C)[C@H](O)[C@@H](C)[C@@H](O)[C@@H](C)[C@H](OC(C)=O)[C@@H]1C
[1]
  AC50: 137 µM (active)
[2]
  outcome: inactive
[3]
  AC50: 59.9 µM (active)
[4]
  AC50: 19.8 µM (active)

## O=C(O)Cc1cc(I)c(Oc2ccc(O)c(I)c2)c(I)c1
TTR (gene 7276)
  AC50: 0.0224 µM (active)

## CCCCOC(=O)c1ccc(O)cc1
[1]
  AC50: 51.6 µM (active)
[2]
  AC50: 21.6 µM (active)
[3]
  AC50: 89.2 µM (active)
[4]
  AC50: 19.8 µM (active)
TTR (gene 7276)
  AC50: 2.26 µM (active)

## CCCCCCCCOC(=O)c1cc(O)c(O)c(O)c1
TTR (gene 7276)
  AC50: 0.512 µM (active)

## COCC(C)OCC(C)OCC(C)O (configuration not stated)
TTR (gene 7276)
  outcome: inactive

## CCCOC(=O)c1cc(O)c(O)c(O)c1
TTR (gene 7276)
  AC50: 0.26 µM (active)

## CN(C)c1ccc(C(=C2C=CC(=[N+](C)C)C=C2)c2ccc(N(C)C)cc2)cc1
TTR (gene 7276)
  AC50: 21.6 µM (active)

## CCCCCc1ccc(N)cc1
TTR (gene 7276)
  AC50: 26.3 µM (active)

## CC/C(=C(/CC)c1ccc(O)cc1)c1ccc(O)cc1
[1]
  AC50: 1.83 µM (active)
[2]
  AC50: 7.85 µM (active)
[3]
  AC50: 1.9 µM (active)
[4]
  AC50: 1.45 µM (active)
TTR (gene 7276)
  AC50: 0.021 µM (active)

## OCCO
[2]
  outcome: inactive
[3]
  outcome: inactive
[4]
  outcome: inactive

## CCCCCCCCOc1ccc(C(=O)c2ccccc2)c(O)c1
TTR (gene 7276)
  AC50: 25 µM (active)

## CC(C)(c1cc(Br)c(O)c(Br)c1)c1cc(Br)c(O)c(Br)c1
TTR (gene 7276)
  AC50: 0.0228 µM (active)
